Results on 8 molecules are retold here after the supplement of paper PMC10105736.

Common to all, as to experiment: MAPPIT interaction score (arbitrary units); higher = stronger binary interaction signal, active = hit call of the paper
In one experiment the target is CG10483. Conditions: MAPPIT configuration: N-N; pair source set: DPIM.
In another experiment the target is CG4847. As to conditions: MAPPIT configuration: N-N; pair source set: DPIM.
In the next experiment the target is twin. As to conditions: MAPPIT configuration: N-N; pair source set: DPIM.
A further experiment concerns the target CG11275. As to conditions: MAPPIT configuration: N-N.
Another experiment concerns the target CG11327. Conditions: MAPPIT configuration: N-C; pair source set: screen_3.
The target of a further experiment is CG10874. Conditions: MAPPIT configuration: N-N; pair source set: Lit-BS-16.
A further experiment addresses RpL38. Conditions: MAPPIT configuration: N-N; pair source set: Curagen_high_conf.
Another experiment addresses bond. Conditions: MAPPIT configuration: N-N; pair source set: Curagen_low_conf.
A further experiment has as its target CG10841. Conditions: MAPPIT configuration: N-N; pair source set: screen_2.
Another experiment concerns the target CG10616. As to conditions: MAPPIT configuration: N-N; pair source set: Finley_Y2H.
The next experiment has as its target CG8159. As to conditions: MAPPIT configuration: N-N; pair source set: Curagen_low_conf.
The next experiment deals with CG11570. As to conditions: pair source set: RRS.
Another experiment addresses MFS16. As to conditions: MAPPIT configuration: N-N; pair source set: DPIM.
In another experiment the target is Tsp. As to conditions: MAPPIT configuration: N-N; pair source set: DPIM.

Unmarked numbers belong to inactive results.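 The calls were made as follows: active = MAPPIT score above the 99th percentile of random reference set scores in the same batch; inactive = at or below it.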
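Also: HEK293T cells with Epo stimulation, STAT-responsive firefly luciferase reporter, fold induction versus unstimulated cells divided by the larger fold induction of two negative controls lacking either bait or prey.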

B1: CG1785 (protein)
chain: MTAVEPATKKKRISKKNKSAWRKTDIQDVEQFLEDQRQEERVGTFADKQDEDLFVVDSSLPKTKATVLSVKQKRKLNAKKPMRSYQALENTSKVQDPIAKRNHVRQKKNGRNIELEVCNPTKPRHRQANSDRAQYYVKLEQRLADKKNKKLDVEKDIWQEVDFRDEIPGLKDEKGWISRELALHTAGNIGKKVVKTHASLHHKTTKAKKFELPHPGMSYNPAPEDHQALIDQVVEREEGIIKKEQHLKRVTTSMFSKVTPEERDRRRLNEMSQGMDEEEGSELDEDVQTNGKKKEDDDEKPYHTINAPVENKKKSKQARRNELKQKELARQTELKRKLKQQTADLIRIKSIRHELDDEEEDLNDLKKRRKQRAEKAKFEPKRLGRHKFEEPDLDVNLPEDIAGNLRNVKTESSLLKDRFHTLQRNNMLPTTKLVSRKKSKVKRFERNSHKEPGVSYNDLKERRRAAAAAAKATANIKI
With B1, the MAPPIT interaction score with CG10483 is 0.068; in the experiment with CG4847 it was 0.0294; in the experiment with twin, -0.15.

B2: Lcp2 (protein)
chain: MFKFVMILAVVGVATALAPVSRSDDVHADVLSRSDDVRADGFDSSLHTSNGIEQAASGDAHGNIHGNFGWISPEGEHVEVKYVANENGYQPSGAWIPTPPPIPEAIARAVAWLESHPPAPEHPRHH
B2: in the experiment with CG11275 (pair source set: Curagen_high_conf), the MAPPIT interaction score was 0.91.

B3: Eh (protein)
chain: MNCKPLILCTFVAVAMCLVHFGNALPAISHYTHKRFDSMGGIDFVQVCLNNCVQCKTMLGDYFQGQTCALSCLKFKGKAIPDCEDIASIAPFLNALE
On to B3, for which the MAPPIT interaction score with CG11327 was 1.52.

B4: gus (protein)
chain: MGQKISGGVKTVSRNDSQSTFKPIIPRELQADFVKPARIDILLDMPPASRDLQLKHSWNSEDRSLNIFVKEDDKLTFHRHPVAQSTDCIRGKVGLTKGLHIWEIYWPTRQRGTHAVVGVCTADAPLHSVGYQSLVGSTEQSWGWDLGRNKLYHDSKNCAGVTYPAILKNDEAFLVPDKFLVALDMDEGTLSFIVDQQYLGIAFRGLRGKKLYPIVSAVWGHCEITMRYIGGLDPEPLPLMDLCRRTIRQKIGRTNLEEHIQQLQLPLSMKTYLLYKNRR
On to B4, for which the MAPPIT interaction score in the experiment with CG10874 is 0.809; with RpL38, 0.363; with bond it was 0.0719.

B5: mxt (protein)
chain: MAHTHLGRAVKNIEAPRPLKTQSRSSLKNSYLVIEELIQLIDNVTVGLQSCNTTPESITLLLHNLRVHGPQLEAVSKDTLDRAFVVFRNASQDERLNITTRLKLLELIELRAKSWDNDDTIAYYKSKQQISNVELPSEYQYDAGVQPGAFSTSPTFGVSGGVGGVNDGAAAAAAAVFNAASAAAAAQAAAIAAVGTSNQQHMLLPPGEVIRNSGKFPKPTKIPGKTYCKDEVVIRNADSGKVMGIKGRRVHMIEELSETIISFQRVNPGAKERLVQITGPAEDKINYAKQLMEDTIRRNASPVRLEPAPAVGGSCSSLNSSNSDDAIVQPRTPTGSSLANRLSFNSAQNFMTATAAAQQISQQMHHQTHHLQHQQQQQVAAVAAAAAAAAHAQATAAAGKVLRPNQQLLMHSYSTNDASVGEYKFTVNVGQHLIKITGDCCELVRVAKLVLDDYFSSSEFLASIEAGAAFDGTSLVTTPSTPLPGAGPPQFWLPGTDSGIGLNCVVSSSANNNGEGDDEVFAEPSNGGSSTSNQNGLARSRRSHFSRKESTPETKGAREKGDLDDLAGTNSLKSNASRVSYDIEHLLYYSMSPHSWTLPTDWQKMQETAPSILRNKDLQDESQRFDGDKYLASIKTAAKRDIVAADEVETLDE
For B5, in the experiment with CG10841, the MAPPIT interaction score was 0.671.

B6: wbl (protein)
chain: MMHILVTLLLVAIHSIPTTWAVTCTGCVDLDELSFEKTVERFPYSVVKFDIAYPYGEKHEAFTAFSKSAHKATKDLLIATVGVKDYGELENKALGDRYKVDDKNFPSIFLFKGNADEYVQLPSHVDVTLDNLKAFVSANTPLYIGRDGCIKEFNEVLKNYANIPDAEQLKLIEKLQAKQEQLTDPEQQQNARAYLIYMRKIHEVGYDFLEEETKRLLRLKAGKVTEAKKEELLRKLNILEVFRVHKVTKTAPEKEEL
On to B6, for which the MAPPIT interaction score with CG10616 is -0.151.

B7: Adf1 (protein)
chain: MHTLTAAIEMDKLDANLEQQFDLNLIEAVKLNPVIYDRSHYNYKHFVRKAQTWKQIAETLGVPEQKCTKRWKSLRDKFAREMKLCQESRWRYFKQMQFLVDSIRQYRESLLGKCANGSQSANQVADPSQQQQAQQQTVVDIFAQPFNGSATTSAQALTHPHEITVTSDAQLATAVGKDQKPYFYEPPLKRERSEEEHSDNMLNTIKIFQNNVSQAVSAEDQSFGMVVTDMLNTLGVRQKAEAKVHIIKYLTDMQLLAQHNKY
Take B7: the MAPPIT interaction score is 2.6 (active) in the experiment with CG11275 (pair source set: screen_1) and -0.0528 in the experiment with CG8159.

B8: mRpS24 (protein)
chain: MNFLKKLLPQVATEVQQLSRSGFHTSSVCCRVQSGRYRITTKRNRPLTYEMANPPHFIGHRKSWNSWNTSTMKDALRPSQTAIEDVFIRKFVTGTWHALVCSEVIIKRQHNTIRIAALIRQAITPRKMYFLIGYTEELLSYWMQCPVTLELQTVGDKKDVVFKYI
On to B8, for which the MAPPIT interaction score was 0.0908 with CG11570 (MAPPIT configuration: N-C), -0.09 with CG11570 (MAPPIT configuration: N-N), 0.186 in the experiment with MFS16 and 0.192 in the experiment with Tsp.
